Data reported in the supplement of paper PMC10849652.
About 7,900 targets were measured; listed, in parts, are those with a hit and a random draw of the rest. About 0.6% of all pairs of compound and target were hits. A number with no mark means an inactive call.

Columns and labels:
Assay in all cases: log2 fold change, soluble protein after heating vs DMSO (PISA); higher = thermal stabilisation; K562 cells, 10 uM, 30 min; active = over 0.2 and 3.5 SD of the protein, either way, in both replicates (recomputed)
[1] = compound: COC1=CC=C(C=C1)CN2C=CC3=C2C=C(C=C3)C(=O)NO
How it was run: (§1)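 Aliquots of K562 cells (2×10^6 cells/mL) treated with 10 μM compound for 30 min were heated for 3 min over 48°C-58°C. After pooling and extraction in PBS with 0.5% NP-40 at 4°C, soluble protein from a 21,000xg, 90 min spin was quantified by TMTpro 16plex LC-MS/MS with channel sums equalised. Thermal stability is expressed against control samples, from duplicates, as a log2 fold change.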

[2] = compound: CON(C)C(=O)N1N=C(c2cc(F)ccc2F)S[C@@]1(CCCN)c1ccccc1 [filanesib]
How it was run: as §1

[3] = compound: CO[C@H]1C[C@@H]2CC[C@@H](C)[C@@](O)(O2)C(=O)C(=O)N2CCCC[C@H]2C(=O)O[C@H]([C@H](C)C[C@@H]2CC[C@H](n3cnnn3)[C@H](OC)C2)CC(=O)[C@H](C)/C=C(\C)[C@@H](O)[C@@H](OC)C(=O)[C@H](C)C[C@H](C)/C=C/C=C/C=C/1C [zotarolimus]
How it was run: as §1

[4] = compound: COc1cc(C(=O)O)ccc1NC(=O)[C@@H]1N[C@@H](CC(C)(C)C)[C@](C#N)(c2ccc(Cl)cc2F)[C@H]1c1cccc(Cl)c1F [idasanutlin]
How it was run: as §1

[5] = compound: COc1cc(Nc2ncc3c(n2)-c2ccc(Cl)cc2C(c2c(F)cccc2OC)=NC3)ccc1C(=O)O [alisertib]
How it was run: as §1

[6] = compound: COc1cc2nc(-c3cc(F)ccc3O)nc(N[C@@H]3CNC[C@H]3C(C)(C)O)c2cc1OC
How it was run: as §1

[7] = compound: COc1cc2ncnc(Nc3ccc(F)c(Cl)c3)c2cc1OCCCN1CCOCC1 [gefitinib]
How it was run: as §1

[8] = compound: COc1cccc2cc(-c3nc([C@H]4CC[C@H](C(=O)O)CC4)n4ncnc(N)c34)[nH]c12
How it was run: as §1

[9] = compound: CS(=O)(=O)CCNCc1ccc(-c2ccc3ncnc(Nc4ccc(OCc5cccc(F)c5)c(Cl)c4)c3c2)o1 [lapatinib]
How it was run: as §1

[10] = compound: CS(=O)(=O)N1CCN(Cc2cc3nc(-c4cccc5[nH]ncc45)nc(N4CCOCC4)c3s2)CC1 [pictilisib]
How it was run: as §1

[11] = compound: CS(=O)(=O)c1ccc(-c2cnc(N)c(C(=O)Nc3ccccc3)n2)cc1
How it was run: as §1

[12] = compound: C[C@@H](Oc1cc(-c2cnn(C3CCNCC3)c2)cnc1N)c1c(Cl)ccc(F)c1Cl [crizotinib]
How it was run: as §1

[13] = compound: C[C@@H]1COCCN1C2=NC(=NC(=C2)C3(CC3)S(=O)(=O)C)C4=C5C=CNC5=CC=C4
How it was run: as §1

[14] = compound: C[C@H](C1=CC=C(C=C1)C(=O)NC2=C3C=CNC3=NC=C2)N
How it was run: as §1

[15] = compound: C[C@H](Nc1ncnc2nc[nH]c12)c1cc2cccc(Cl)c2c(=O)n1-c1ccccc1 [duvelisib]
How it was run: as §1

[16] = compound: Cc1cc(Nc2cc(CN3CCOCC3)c3nc(C)c(Cc4ccc(Cl)cc4F)n3n2)n[nH]1 [gandotinib]
How it was run: as §1

[17] = compound: Cc1cc(Nc2cc(N3CCN(C)CC3)nc(Sc3ccc(NC(=O)C4CC4)cc3)n2)n[nH]1 [tozasertib]
How it was run: as §1

[18] = compound: Cc1cc(SCc2sc(-c3ccc(C(F)(F)F)cc3)nc2C)ccc1OCC(=O)O
How it was run: as §1

[19] = compound: Cc1ccc(-n2nc(C(C)(C)C)cc2NC(=O)Nc2ccc(OCCN3CCOCC3)c3ccccc23)cc1 [doramapimod]
How it was run: as §1

[20] = compound: Cc1ccc(C(=O)N(CCCN)[C@@H](c2nc3cc(Cl)ccc3c(=O)n2Cc2ccccc2)C(C)C)cc1 [ispinesib]
How it was run: as §1

Sequence of UniProt Q9H082 (Q9H082 whole entry, looked up): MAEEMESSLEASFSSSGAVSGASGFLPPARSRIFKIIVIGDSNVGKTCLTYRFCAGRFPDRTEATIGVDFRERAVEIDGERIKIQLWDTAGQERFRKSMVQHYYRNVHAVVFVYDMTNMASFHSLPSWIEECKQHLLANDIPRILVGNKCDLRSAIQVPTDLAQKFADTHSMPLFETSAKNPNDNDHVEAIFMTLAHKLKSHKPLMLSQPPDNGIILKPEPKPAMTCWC
Sequence of UniProt Q8N0T1 (Q8N0T1 whole entry, looked up): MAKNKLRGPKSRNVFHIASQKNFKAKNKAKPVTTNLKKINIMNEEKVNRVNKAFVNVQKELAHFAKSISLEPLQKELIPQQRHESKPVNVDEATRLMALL
Sequence of UniProt Q92696 (Q92696 whole entry, looked up): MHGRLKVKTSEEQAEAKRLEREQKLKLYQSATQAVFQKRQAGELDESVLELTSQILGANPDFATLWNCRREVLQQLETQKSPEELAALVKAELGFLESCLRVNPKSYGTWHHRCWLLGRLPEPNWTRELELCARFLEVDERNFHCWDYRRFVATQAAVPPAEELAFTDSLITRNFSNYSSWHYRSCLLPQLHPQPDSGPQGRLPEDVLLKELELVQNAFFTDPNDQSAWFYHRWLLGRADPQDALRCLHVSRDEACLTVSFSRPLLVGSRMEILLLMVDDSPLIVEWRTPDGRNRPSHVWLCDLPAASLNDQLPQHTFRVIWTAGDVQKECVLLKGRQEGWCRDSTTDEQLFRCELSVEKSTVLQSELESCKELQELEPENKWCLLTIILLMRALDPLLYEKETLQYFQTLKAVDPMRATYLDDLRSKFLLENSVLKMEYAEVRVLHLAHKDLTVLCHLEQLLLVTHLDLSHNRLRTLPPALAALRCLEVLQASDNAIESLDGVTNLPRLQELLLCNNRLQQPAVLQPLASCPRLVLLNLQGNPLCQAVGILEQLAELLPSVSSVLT
Sequence of UniProt Q9NX18 (Q9NX18 whole entry, looked up): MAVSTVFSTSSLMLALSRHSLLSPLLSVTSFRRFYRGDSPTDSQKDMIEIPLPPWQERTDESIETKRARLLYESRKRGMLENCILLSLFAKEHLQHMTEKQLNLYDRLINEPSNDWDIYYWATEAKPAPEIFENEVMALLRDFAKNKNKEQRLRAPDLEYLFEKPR
Sequence of UniProt O75116 (O75116 whole entry, looked up): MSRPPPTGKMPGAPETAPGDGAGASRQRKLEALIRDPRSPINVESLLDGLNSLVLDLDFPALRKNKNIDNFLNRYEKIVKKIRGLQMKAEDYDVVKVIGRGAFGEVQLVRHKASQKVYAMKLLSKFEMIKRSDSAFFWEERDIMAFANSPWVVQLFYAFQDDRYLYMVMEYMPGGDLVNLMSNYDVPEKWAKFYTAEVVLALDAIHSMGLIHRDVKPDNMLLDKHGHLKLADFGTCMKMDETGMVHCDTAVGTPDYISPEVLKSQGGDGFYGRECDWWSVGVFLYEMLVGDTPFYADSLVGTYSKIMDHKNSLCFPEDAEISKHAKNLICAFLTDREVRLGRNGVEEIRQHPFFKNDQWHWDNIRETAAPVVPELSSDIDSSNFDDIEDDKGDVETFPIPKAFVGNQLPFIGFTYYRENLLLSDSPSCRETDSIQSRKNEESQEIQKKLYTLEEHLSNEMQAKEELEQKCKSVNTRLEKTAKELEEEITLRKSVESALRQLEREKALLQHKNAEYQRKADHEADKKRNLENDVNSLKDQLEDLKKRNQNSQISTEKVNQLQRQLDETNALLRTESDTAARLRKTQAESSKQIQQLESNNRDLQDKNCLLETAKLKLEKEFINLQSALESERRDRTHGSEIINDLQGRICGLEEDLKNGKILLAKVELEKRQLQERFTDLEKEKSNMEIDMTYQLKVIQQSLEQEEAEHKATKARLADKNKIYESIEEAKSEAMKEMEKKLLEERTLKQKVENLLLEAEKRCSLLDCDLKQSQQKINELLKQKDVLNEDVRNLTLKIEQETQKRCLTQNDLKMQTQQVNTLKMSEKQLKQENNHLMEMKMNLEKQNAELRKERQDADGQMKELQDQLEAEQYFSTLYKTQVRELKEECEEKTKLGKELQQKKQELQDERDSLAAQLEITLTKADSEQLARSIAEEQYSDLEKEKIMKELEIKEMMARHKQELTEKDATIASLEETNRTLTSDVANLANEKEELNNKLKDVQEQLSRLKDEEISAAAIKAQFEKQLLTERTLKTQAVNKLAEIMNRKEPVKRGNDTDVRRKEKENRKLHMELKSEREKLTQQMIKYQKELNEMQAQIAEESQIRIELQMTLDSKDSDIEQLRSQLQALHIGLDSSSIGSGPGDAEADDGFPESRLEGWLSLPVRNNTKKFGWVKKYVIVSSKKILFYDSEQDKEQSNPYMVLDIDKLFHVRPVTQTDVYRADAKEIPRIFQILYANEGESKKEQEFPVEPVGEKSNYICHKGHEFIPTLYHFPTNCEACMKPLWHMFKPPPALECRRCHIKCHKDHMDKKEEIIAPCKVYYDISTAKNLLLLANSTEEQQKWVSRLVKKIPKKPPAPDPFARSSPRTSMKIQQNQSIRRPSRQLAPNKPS
Sequence of UniProt Q5VZM2 (Q5VZM2 whole entry, looked up): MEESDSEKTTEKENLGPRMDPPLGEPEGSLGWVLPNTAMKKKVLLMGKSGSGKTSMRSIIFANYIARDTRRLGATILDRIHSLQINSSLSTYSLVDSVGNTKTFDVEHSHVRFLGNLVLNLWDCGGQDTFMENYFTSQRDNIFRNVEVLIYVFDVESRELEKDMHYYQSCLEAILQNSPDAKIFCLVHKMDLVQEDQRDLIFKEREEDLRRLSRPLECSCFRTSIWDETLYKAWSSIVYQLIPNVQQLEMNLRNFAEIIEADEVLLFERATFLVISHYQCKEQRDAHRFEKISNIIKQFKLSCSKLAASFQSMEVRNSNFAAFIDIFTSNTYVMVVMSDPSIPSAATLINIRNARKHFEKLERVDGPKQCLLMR
Sequence of UniProt O94979 (O94979 whole entry, looked up): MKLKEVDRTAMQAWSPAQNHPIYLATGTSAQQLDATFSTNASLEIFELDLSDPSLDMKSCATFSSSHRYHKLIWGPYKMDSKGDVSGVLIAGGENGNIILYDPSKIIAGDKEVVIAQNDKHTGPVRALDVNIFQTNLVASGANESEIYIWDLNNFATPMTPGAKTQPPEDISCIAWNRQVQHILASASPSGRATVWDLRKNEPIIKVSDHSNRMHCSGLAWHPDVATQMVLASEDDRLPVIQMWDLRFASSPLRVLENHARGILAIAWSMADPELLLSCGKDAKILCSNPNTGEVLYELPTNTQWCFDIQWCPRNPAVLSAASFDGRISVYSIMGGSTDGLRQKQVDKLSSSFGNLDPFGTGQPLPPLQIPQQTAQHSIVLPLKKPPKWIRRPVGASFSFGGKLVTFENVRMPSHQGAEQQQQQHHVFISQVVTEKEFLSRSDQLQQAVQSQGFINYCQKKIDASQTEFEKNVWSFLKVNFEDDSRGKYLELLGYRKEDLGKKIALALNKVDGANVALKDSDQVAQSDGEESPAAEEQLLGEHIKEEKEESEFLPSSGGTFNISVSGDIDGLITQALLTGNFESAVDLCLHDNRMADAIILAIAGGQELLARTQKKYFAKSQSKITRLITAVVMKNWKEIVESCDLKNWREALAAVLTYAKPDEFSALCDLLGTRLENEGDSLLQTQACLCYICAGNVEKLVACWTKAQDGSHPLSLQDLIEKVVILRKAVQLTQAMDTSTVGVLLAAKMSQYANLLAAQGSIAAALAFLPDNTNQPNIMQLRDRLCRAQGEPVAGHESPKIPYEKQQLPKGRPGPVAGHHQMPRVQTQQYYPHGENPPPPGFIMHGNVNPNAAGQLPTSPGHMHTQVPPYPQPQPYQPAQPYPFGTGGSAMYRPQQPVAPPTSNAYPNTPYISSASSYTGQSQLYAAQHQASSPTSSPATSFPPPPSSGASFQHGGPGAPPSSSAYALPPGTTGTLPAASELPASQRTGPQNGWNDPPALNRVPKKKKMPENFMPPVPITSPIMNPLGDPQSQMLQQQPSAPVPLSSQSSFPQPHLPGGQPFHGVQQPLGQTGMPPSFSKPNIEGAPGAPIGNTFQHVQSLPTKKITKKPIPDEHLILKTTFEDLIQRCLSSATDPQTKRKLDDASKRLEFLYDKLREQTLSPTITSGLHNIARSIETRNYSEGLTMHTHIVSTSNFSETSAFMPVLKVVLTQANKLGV
Sequence of UniProt Q8WXD2 (Q8WXD2 whole entry, looked up): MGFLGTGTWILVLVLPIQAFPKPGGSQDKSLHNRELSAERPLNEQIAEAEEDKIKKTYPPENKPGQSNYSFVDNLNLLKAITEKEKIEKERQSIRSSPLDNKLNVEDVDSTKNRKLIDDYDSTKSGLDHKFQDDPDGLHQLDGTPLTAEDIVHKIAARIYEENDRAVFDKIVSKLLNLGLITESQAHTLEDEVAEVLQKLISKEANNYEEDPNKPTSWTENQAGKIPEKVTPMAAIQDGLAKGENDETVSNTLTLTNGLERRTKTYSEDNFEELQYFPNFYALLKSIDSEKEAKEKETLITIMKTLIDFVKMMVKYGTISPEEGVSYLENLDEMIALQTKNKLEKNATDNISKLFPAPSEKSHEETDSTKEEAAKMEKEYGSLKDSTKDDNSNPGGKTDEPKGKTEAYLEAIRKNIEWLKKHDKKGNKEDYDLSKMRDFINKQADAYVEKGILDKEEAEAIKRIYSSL
Sequence of UniProt P63208 (P63208 whole entry, looked up): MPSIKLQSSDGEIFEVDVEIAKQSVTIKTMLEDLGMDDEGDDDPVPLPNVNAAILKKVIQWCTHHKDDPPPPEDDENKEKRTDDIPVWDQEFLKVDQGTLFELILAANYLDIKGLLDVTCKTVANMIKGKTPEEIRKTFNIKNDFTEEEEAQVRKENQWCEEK
Sequence of UniProt P51148 (P51148 whole entry, looked up): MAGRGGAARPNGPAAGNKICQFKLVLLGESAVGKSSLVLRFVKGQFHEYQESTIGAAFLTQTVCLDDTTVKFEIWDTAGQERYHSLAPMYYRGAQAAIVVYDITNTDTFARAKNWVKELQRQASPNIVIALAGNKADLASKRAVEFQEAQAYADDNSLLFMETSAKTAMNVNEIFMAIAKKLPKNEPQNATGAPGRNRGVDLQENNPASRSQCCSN

Target | log2 fold change [1] | log2 fold change [2] | log2 fold change [3] | log2 fold change [4] | log2 fold change [5] | log2 fold change [6] | log2 fold change [7] | log2 fold change [8] | log2 fold change [9] | log2 fold change [10] | log2 fold change [11] | log2 fold change [12] | log2 fold change [13] | log2 fold change [14] | log2 fold change [15] | log2 fold change [16] | log2 fold change [17] | log2 fold change [18] | log2 fold change [19] | log2 fold change [20]
RBIS (UniProt Q8N0T1) | -0.069 | 0.077 | -0.075 | 0.061 | -0.053 | -0.018 | -0.056 | -0.012 | 0.012 | -0.04 | -0.157 | -0.097 | -0.086 | 0.069 | -0.028 | 0.053 | -0.014 | -0.045 | 0.062 | 0.009
SKP1 (UniProt P63208) | 0.209 | -0.095 | 0.09 | 0.027 | -0.005 | -0.099 | 0.001 | -0.008 | 0.01 | -0.121 | -0.052 | 0.027 | -0.039 | -0.19 | -0.054 | -0.035 | 0.001 | 0.038 | -0.096 | 0.089
SCG3 (UniProt Q8WXD2) | 0.002 | -0.001 | -0.044 | -0.056 | 0.128 | -0.082 | 0.089 | -0.236 | 0.07 | -0.086 | -0.069 | 0.074 | -0.089 | -0.109 | 0 | -0.101 | 0.075 | -0.194 | 0.124 | 0.171
SCCPDH (UniProt Q8NBX0) | 0.436 (active) | 0.139 | 0.349 | 0.025 | -0.058 | -0.026 | -0.016 | 0.076 | 0.015 | 0.135 | 0.074 | 0.333 | 0.058 | -0.093 | 0.068 | 0.313 | -0.018 | 0.124 | 0.007 | 0.081
RPS5 (UniProt P46782) | 0.004 | 0.089 | 0.011 | 0.094 | -0.11 | -0.056 | -0.052 | -0.126 | 0.081 | -0.099 | -0.081 | 0 | -0.255 | 0.176 | -0.081 | 0.108 | 0.029 | 0.017 | 0.069 | -0.073
RABGGTA (UniProt Q92696) | 0.019 | -0.013 | 0.022 | -0.019 | 0.016 | -0.007 | 0.041 | 0.017 | 0.002 | 0.067 | -0.035 | -0.076 | 0.046 | -0.058 | 0.045 | -0.004 | -0.036 | -0.008 | 0.017 | 0.026
ROCK2 (UniProt O75116) | -0.009 | -0.006 | 0.023 | 0 | 0.072 | 0.135 | 0.045 | -0.038 | -0.029 | 0.071 | 0.033 | -0.041 | 0.026 | 0.392 (active) | 0.025 | -0.049 | -0.035 | 0.004 | 0.007 | -0.049
SDHAF2 (UniProt Q9NX18) | 0.063 | -0.03 | 0.068 | -0.085 | 0.02 | -0.163 | 0.09 | 0.102 | -0.013 | 0.091 | -0.042 | -0.183 | 0.07 | -0.111 | 0.082 | 0.057 | 0.002 | -0.125 | -0.051 | 0.006
RAB33B (UniProt Q9H082) | -0.104 | -0.018 | -0.073 | 0.036 | 0.035 | 0.039 | 0.037 | 0.087 | 0.046 | 0.106 | 0.007 | 0.106 | 0.064 | -0.037 | 0.058 | -0.095 | -0.032 | -0.038 | -0.021 | -0.065
SERPINA7 (UniProt P05543) | -0.213 | 0.251 | -0.206 | 0.071 | 0.052 | 0.008 | -0.157 | 0.381 | -0.017 | -0.088 | -0.16 | 0.133 | -0.095 | 0.257 | -0.201 | -0.02 | -0.046 | -0.158 | 0.217 | 0.068
RAB5C isoform 2 (UniProt P51148) | -0.002 | -0.053 | -0.015 | -0.055 | -0.095 | 0.015 | 0.013 | 0.038 | -0.027 | -0.017 | -0.015 | 0.099 | 0.015 | -0.092 | 0.011 | -0.021 | -0.029 | 0.014 | 0.013 | 0.054
RETSAT (UniProt Q6NUM9) | 0.051 | 0.109 | 0.094 | -0.077 | 0.067 | 0.064 | 0.052 | -0.093 | 0.192 | 0.074 | -0.038 | 0.005 | -0.129 | -0.003 | 0.083 | 0.284 | -0.103 | 0.036 | 0.147 | -0.008
SEC31A (UniProt O94979) | 0.01 | 0.063 | 0.029 | -0.039 | 0.006 | 0.211 | 0.008 | -0.01 | -0.036 | -0.002 | 0.045 | -0.011 | 0.007 | 0.084 | 0.004 | -0.158 | 0.049 | 0.064 | 0 | 0.034
RPS21 (UniProt P63220) | -0.033 | 0.086 | -0.021 | 0.031 | -0.069 | 0.04 | 0.002 | -0.022 | -0.027 | -0.01 | -0.053 | 0.141 | -0.108 | 0.044 | -0.001 | 0.048 | -0.005 | -0.004 | -0.022 | 0.015
RRAGB (UniProt Q5VZM2) | -0.018 | -0.059 | -0.086 | -0.026 | -0.054 | -0.078 | -0.003 | 0.053 | 0.042 | 0.052 | 0.016 | -0.131 | 0.01 | -0.123 | 0.01 | -0.008 | -0.007 | -0.011 | 0.015 | -0.065
